Outcome and AC50 data for 40 compounds are collected here from PubChem BioAssay (EPA / NIEHS).

Molecules are shown by their SMILES. Results filed as inconclusive are left out. Calls of active or inactive are those of the source. Rule for the calls: active = hit-call score of the fitted dose curve at least 0.9, where 1 is the maximum; inconclusive = response in the unintended direction; inactive = score below 0.9.

For the assay, the target named is human Thyroid Receptor alpha (THRa1), THRA (gene 7067) (UniProt P10827). In words: ATG_THRa1_TRANS: Attagene TRANS-FACTORIAL HepG2 Assay for human Thyroid Receptor alpha (THRa1) (AID 2283014). Here is the method: ATG_TRANS is a cell-based, multiplexed-readout assay that uses HepG2, a human liver cell line, with measurements taken at 24 hours after chemical dosing in a 24-well plate.ATG_THRa1_TRANS is one of 30 assay component(s) measured or calculated from the ATG_TRANS assay. It is designed to make measurements of mRNA induction, a form of inducible reporter, as detected with fluorescence intensity signals by Reverse transcription polymerase chain reaction (RT-PCR) and Capillary electrophoresis technology.Data from the assay component ATG_THRa1_TRANS was analyzed into 1 assay endpoint. This assay endpoint, ATG_THRa1_TRANS, was analyzed in the positive analysis fitting direction relative to DMSO as the negative control and baseline of activity. Using a type of inducible reporter, measures of mRNA for gain-of-signal activity can be used to understand the reporter gene at the transcription factor-level as they relate to the gene THRA. Furthermore, this assay endpoint can be referred to as a primary readout, because this assay has produced multiple assay endpoints where this one serves a reporter gene function. To generalize the intended target to other relatable targets, this assay endpoint is annotated to the nuclear receptor intended target family, where the subfamily is non-steroidal.
Sequence of human Thyroid Receptor alpha (THRa1), THRA (gene 7067) (P10827 whole entry, looked up): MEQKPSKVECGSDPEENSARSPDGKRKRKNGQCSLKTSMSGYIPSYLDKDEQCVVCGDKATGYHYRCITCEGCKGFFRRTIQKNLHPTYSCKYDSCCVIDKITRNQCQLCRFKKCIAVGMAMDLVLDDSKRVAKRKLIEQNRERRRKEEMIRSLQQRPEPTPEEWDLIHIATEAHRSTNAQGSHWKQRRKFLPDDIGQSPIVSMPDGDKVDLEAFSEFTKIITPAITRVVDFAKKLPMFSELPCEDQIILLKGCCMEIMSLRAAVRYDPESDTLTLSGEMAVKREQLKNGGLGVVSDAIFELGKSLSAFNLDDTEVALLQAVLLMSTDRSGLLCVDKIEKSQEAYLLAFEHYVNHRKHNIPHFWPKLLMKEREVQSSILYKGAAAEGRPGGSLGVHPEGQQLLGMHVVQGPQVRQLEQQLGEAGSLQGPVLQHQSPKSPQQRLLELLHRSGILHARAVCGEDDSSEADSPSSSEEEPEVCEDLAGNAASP
Human liver HepG2 cells are transiently transfected with multiple reporter transcription units (MRTUs) in 6-well plates using FuGene 6 reagent (Roche; 3 ml FuGene/1 mg DNA). The MRTU constructs are regulated by a cis-regulating element (promoter). […] A major difference between the CIS and TRANS system is that in CIS activities of endogenous TFs are measured, whereas the TRANS assay evaluates changes in activities of exogenous, chimeric NR-Gal4 proteins. […] At the end of 24 hour incubation, total RNA was isolated using TriZol reagent (Invitrogen). The isolated RNA is then reverse-transcribed using oligo(dT) primer and Mo-MLV reverse transcriptase (Invitrogen) with DNAse I (Ambion) treatment for 30 min. The one-tenth of the produced cDNA was amplified by PCR using Taq DNA polymerase (Invitrogen) and two reporter sequence-specific primers. The PCR products were fluorescently labeled by primer extension with 6-arboxyfluorescein (6-FAM) 5'-labeled reporter sequence-specific primer (2 min at 95 C, 20 s at 68 C and 10 min at 72 C) and these products were digested with 5U of HpaI (New England Biolabs) for 2h at 37 C. The fragments were purified using Qiaquick PCR columns (Qiagen), analyzed on an ABI 3130xL genetic analyzer (Applied Biosystems) with peak positions identified by using a set of X-rhodamine (ROX)-labeled MapMarker1000 molecular weight standards (BioVentures). The raw capillary electrophoresis data was processed using Attagraph software (Attagene).
Take `COC(=O)c1ccc([N+](=O)[O-])cc1`: the result was inactive.

In the case of `CCCCC1CCC(O)CC1` (stereo not given), the compound was called inactive.

`CCCOCCO`: the outcome was inactive.

Turning to `CC/C=C\CC/C=C/CO`, the compound was called inactive.

`COc1cc([C@@H]2c3cc4c(cc3[C@@H](O[C@@H]3O[C@@H]5CO[C@@H](C)O[C@H]5[C@H](O)[C@H]3O)[C@H]3COC(=O)[C@H]23)OCO4)cc(OC)c1O`: the outcome was inactive.

Take `CCCCCCCCN1CCCC1=O`: the compound was classed as inactive.

In the case of `O=C1OC2(c3ccccc31)c1ccc(O)c(Br)c1Oc1c2ccc(O)c1Br`, the call was inactive.

As to `CC(C)CCCCCCCCCCCCCCC(=O)O`, the outcome was inactive.

For `CCNCCO`, the compound was called inactive.

In the case of `CCC1CCCCC1`, the compound was called inactive.

As for `NCCNc1cccc2ccccc12`, the call was inactive.

`O=C(c1ccccc1)C(O)c1ccccc1` (stereo not given): the call was inactive.

For the compound `C=C(C)[C@@H]1CC=C(C)C(=O)C1`, the outcome was inactive.

On to `CC(=O)Nc1ccc(C(=O)CCl)cc1`, for which the result was inactive.

Consider `C=CCCCCCCCCCC`, for which the call was inactive.

As to `C=Cc1ccncc1`, the compound was classed as inactive.

Regarding `CCCCCCCCCCCCN1CCCCCC1=O`, the outcome was inactive.

Turning to `OCc1cccc(Oc2ccccc2)c1`, the outcome was inactive.

Turning to `CCCCCC(=O)CC`, the result was inactive.

As to `OCCOCCN1CCN(C2=Nc3ccccc3Sc3ccccc32)CC1`, the compound was called inactive.

Consider `CC(C)C[C@H](NC(=O)OCC1c2ccccc2-c2ccccc21)C(=O)O`, for which the call was inactive.

For the compound `c1ccc2[nH]cnc2c1`, the compound was classed as inactive.

Regarding `Oc1ccc2cc(SSc3ccc4cc(O)ccc4c3)ccc2c1`, the outcome was inactive.

On to `C1=CC2C3C=CC(C3)C2C1` (stereo not given), for which the outcome was inactive.

With `CCCCC(CC)COC(=O)c1ccc(O)cc1` (stereo not given), the compound was classed as inactive.

Take `CCOc1ccccc1O`: the compound was called inactive.

For `Clc1cc(Cl)c(-c2c(Cl)c(Cl)cc(Cl)c2Cl)cc1Cl`, the result was inactive.

With `CC[N+](C)(CC)CC`, the compound was classed as inactive.

For `O=c1c(O)c(-c2ccc(O)cc2)oc2cc(O)cc(O)c12`, the outcome was inactive.

On to `C=CCCC(=O)/C=C/C1C(C)=CCCC1(C)C` (stereo not given), for which the result was inactive.

`O=C(O)COCC(=O)O`: the compound was called inactive.

For `C=C(C)CNCC`, the compound was called inactive.

Consider `COS(=O)(=O)O`, for which the result was inactive.

In the case of `COC(C)(C)CC(C)=O`, the outcome was inactive.

Take `CC=Cc1ccc(OCC)c(O)c1`: the call was inactive.

In the case of `Nc1ccc(N)c2c1C(=O)c1ccccc1C2=O`, the outcome was inactive.

With `O=Cc1ccccc1S(=O)(=O)O`, the compound was called inactive.

For `O=C(O)CNc1ccccc1`, the compound was called inactive.

In the case of `CC=CC=CCOC(=O)C(C)C`, the compound was called inactive.

For the compound `N#Cc1ccc(CC(=O)c2cccc(C(F)(F)F)c2)cc1`, the AC50 (as a rule, the concentration giving half of the maximal activity seen) is 42 µM (active).
